Results as given in PubChem BioAssay (EPA / NIEHS).
Records with an inconclusive call do not appear. Active and inactive are the calls of the source. The calls were made as follows: active = hit-call score of the fitted dose curve at least 0.9, where 1 is the maximum; inconclusive = response in the unintended direction; inactive = score below 0.9.

Tests used:
[1] = target: human Phosphoinositide 3-kinase alpha (PI3Ka), PIK3CA (gene 5290) (UniProt P42336); assay: NVS_ENZ_hPI3Ka: NovaScreen (NVS) Enzymatic Assay for human Phosphoinositide 3-kinase alpha (PI3Ka) (AID 2283196)
human Phosphoinositide 3-kinase alpha (PI3Ka), PIK3CA (gene 5290), sequence (P42336 whole entry, looked up): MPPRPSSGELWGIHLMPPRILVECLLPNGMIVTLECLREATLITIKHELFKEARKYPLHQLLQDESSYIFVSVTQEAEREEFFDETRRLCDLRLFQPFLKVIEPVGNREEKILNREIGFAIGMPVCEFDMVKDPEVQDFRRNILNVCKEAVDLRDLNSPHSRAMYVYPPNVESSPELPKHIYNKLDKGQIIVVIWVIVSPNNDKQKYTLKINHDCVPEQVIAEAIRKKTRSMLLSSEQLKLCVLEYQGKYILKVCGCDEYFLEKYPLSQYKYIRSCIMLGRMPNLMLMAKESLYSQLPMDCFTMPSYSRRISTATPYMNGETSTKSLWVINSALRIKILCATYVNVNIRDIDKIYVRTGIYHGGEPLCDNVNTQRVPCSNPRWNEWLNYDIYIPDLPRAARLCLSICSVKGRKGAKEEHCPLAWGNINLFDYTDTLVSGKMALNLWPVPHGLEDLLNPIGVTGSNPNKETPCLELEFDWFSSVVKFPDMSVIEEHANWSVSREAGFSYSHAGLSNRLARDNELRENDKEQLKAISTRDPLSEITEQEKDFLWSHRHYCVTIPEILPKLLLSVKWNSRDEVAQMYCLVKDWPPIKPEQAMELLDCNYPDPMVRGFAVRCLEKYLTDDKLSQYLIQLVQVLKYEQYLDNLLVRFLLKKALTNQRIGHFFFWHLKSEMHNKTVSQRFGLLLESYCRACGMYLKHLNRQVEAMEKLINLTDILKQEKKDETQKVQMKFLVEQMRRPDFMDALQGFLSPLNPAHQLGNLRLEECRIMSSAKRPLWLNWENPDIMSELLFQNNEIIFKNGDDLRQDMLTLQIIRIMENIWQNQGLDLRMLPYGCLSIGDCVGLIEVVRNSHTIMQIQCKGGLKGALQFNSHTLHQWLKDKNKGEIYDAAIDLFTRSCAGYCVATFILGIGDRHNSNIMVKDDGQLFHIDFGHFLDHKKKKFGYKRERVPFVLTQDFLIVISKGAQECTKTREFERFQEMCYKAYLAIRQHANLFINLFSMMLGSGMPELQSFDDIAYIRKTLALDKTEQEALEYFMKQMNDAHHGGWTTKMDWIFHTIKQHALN
Procedure, shortened: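 Duplicate single-point screen (25 uM), then singleton dose-response (max 50 uM) for compounds meeting the threshold. Cell-free kinase reaction, 1 h; fluorescent mobility-shift readout.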

[2] = target: Tyrosine-protein phosphatase non-receptor type 11 (Homo sapiens) (UniProt Q06124); assay: NVS_ENZ_hPTPN11: NovaScreen (NVS) Enzymatic Assay for human Protein Tyrosine Phosphatase Non-receptor Type 11 (PTPN11) (AID 2283202)
Tyrosine-protein phosphatase non-receptor type 11 (Homo sapiens), sequence (Q06124 whole entry, looked up): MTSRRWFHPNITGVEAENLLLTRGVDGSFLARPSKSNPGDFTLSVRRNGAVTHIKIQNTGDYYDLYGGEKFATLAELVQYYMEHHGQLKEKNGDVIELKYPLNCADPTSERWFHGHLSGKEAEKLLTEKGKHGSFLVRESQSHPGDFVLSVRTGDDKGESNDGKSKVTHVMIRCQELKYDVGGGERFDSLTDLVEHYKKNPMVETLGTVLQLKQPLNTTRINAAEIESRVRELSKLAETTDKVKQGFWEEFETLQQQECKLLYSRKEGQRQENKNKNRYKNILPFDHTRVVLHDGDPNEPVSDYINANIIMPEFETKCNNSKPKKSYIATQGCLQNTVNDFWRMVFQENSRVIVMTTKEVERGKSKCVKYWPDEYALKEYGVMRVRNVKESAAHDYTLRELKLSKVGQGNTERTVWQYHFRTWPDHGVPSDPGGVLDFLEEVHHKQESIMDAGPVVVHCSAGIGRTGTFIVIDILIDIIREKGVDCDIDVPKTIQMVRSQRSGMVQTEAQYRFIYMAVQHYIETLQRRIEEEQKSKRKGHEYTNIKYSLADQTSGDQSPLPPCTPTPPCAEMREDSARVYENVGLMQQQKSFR
Procedure, shortened: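 Compounds first tested in duplicate at 25 uM; those reaching ~30% inhibition rerun in singleton concentration-response, top 50 uM. Phosphatase activity measured after 0.5 h by fluorescence with mobility-shift separation, relative to DMSO.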

[3] = target: Tyrosine-protein phosphatase non-receptor type 12 (Homo sapiens) (UniProt Q05209); assay: NVS_ENZ_hPTPN12: NovaScreen (NVS) Enzymatic Assay for human Protein Tyrosine Phosphatase Non-receptor Type 12 (PTPN12) (AID 2283204)
Tyrosine-protein phosphatase non-receptor type 12 (Homo sapiens), sequence (Q05209 whole entry, looked up): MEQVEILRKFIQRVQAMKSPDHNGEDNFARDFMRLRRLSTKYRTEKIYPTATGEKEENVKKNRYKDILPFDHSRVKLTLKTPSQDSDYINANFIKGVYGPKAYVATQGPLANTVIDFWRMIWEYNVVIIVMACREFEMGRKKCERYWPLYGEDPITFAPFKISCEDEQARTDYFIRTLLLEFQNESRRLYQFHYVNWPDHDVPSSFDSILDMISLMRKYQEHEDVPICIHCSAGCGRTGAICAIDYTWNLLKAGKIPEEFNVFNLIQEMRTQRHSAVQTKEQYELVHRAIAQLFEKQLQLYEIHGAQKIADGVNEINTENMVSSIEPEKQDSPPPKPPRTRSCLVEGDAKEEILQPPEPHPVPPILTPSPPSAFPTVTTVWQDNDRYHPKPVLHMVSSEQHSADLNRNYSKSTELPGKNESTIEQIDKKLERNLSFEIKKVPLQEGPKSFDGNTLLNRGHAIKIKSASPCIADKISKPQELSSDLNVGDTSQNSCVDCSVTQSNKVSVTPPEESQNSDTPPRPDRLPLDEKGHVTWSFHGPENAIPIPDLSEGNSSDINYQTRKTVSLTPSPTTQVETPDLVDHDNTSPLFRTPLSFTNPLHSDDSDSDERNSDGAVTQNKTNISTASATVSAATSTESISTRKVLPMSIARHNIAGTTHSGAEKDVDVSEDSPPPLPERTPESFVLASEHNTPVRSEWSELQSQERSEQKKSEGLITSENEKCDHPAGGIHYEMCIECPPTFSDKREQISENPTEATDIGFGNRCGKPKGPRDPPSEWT
Procedure, shortened: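 Single-concentration duplicates (25 uM) preceded singleton concentration-response up to 50 uM for chemicals passing threshold. Cell-free recombinant PTPN12 activity was read 1.33 h after dosing via fluorescence after mobility-shift separation; loss of signal versus DMSO.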

[4] = target: human Vascular Endothelial Growth Factor Receptor 3 (VEGFR3), FLT4 (gene 2324) (UniProt P35916); assay: NVS_ENZ_hVEGFR3: NovaScreen (NVS) Enzymatic Assay for human Vascular Endothelial Growth Factor Receptor 3 (VEGFR3) (AID 2283229)
Procedure, shortened: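 Chemicals first run in duplicate at 25 uM, with actives re-tested in concentration series to a top of 50 uM. Recombinant VEGFR3 activity measured after 1 h via fluorescence with mobility-shift product separation; inhibition fitted relative to DMSO.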

[5] = target: human Vascular Endothelial Growth Factor Receptor 2 (VEGFR2), KDR (gene 3791) (UniProt P35968); assay: NVS_ENZ_hVEGFR2: NovaScreen (NVS) Enzymatic Assay for human Vascular Endothelial Growth Factor Receptor 2 (VEGFR2) (AID 2283230)
Procedure, shortened: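 Cell-free recombinant VEGFR2 kinase, fluorescent substrate with electrophoretic mobility-shift separation; read 1 h after dosing. Screened at 25 uM in duplicate, hits to concentration-response up to 50 uM; loss-of-signal versus DMSO.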

[6] = target: sheep Cyclooxygenase-2 (Cox2), PTGS2 (gene 443460) (UniProt P79208); assay: NVS_ENZ_oCOX2: NovaScreen (NVS) Enzymatic Assay for sheep Cyclooxygenase-2 (Cox2) (AID 2283231)
sheep Cyclooxygenase-2 (Cox2), PTGS2 (gene 443460), sequence (P79208 whole entry, looked up): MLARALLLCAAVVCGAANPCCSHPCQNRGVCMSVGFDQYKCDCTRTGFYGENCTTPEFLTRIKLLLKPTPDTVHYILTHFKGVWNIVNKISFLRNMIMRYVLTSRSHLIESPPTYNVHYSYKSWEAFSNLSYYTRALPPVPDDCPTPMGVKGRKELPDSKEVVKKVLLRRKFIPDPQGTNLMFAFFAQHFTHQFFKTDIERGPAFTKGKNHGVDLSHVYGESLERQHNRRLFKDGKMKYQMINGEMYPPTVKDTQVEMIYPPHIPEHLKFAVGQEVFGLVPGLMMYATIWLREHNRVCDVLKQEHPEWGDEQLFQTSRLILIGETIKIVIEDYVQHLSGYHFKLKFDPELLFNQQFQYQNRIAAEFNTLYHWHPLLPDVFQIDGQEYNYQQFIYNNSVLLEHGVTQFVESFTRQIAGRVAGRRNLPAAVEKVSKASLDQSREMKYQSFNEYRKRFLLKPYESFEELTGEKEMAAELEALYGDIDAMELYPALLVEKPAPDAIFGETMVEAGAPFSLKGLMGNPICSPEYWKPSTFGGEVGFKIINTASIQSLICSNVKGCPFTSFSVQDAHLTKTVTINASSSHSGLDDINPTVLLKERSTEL
Procedure, shortened: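 Compounds were first run at 25 uM in duplicate against tissue-extracted ovine COX-2; those passing a preset inhibition threshold went to singleton concentration-response testing with a 50 uM maximum. Read-out: absorbance at 0.66 hour.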

[7] = target: sheep Cyclooxygenase-1 (Cox1), PTGS1 (gene 443551) (UniProt P05979); assay: NVS_ENZ_oCOX1: NovaScreen (NVS) Enzymatic Assay for sheep Cyclooxygenase-1 (Cox1) (AID 2283239);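 also: actives reduce cyclooxygenase activity so potencies are for inhibitors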
sheep Cyclooxygenase-1 (Cox1), PTGS1 (gene 443551), sequence (P05979 whole entry, looked up): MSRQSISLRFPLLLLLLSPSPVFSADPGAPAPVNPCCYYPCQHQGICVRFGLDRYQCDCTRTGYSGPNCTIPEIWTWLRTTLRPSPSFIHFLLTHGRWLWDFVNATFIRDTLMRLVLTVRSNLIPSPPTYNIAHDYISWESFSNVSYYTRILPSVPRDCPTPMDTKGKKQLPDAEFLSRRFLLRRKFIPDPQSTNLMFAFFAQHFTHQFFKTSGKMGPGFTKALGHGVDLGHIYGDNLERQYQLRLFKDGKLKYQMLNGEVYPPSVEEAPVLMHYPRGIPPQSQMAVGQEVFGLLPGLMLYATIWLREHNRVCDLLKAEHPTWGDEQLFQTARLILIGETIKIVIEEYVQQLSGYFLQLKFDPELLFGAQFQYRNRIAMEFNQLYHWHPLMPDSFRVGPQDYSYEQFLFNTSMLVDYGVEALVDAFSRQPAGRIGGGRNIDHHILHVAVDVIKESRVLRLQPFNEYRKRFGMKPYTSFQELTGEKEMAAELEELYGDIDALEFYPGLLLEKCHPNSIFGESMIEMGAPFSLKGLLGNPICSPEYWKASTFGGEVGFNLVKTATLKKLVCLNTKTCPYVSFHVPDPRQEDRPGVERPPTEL
Procedure, shortened: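 COX1 from ovine seminal vesicles, activity read colorimetrically about 0.66 h after dosing. Primary screen in duplicate at 25 uM; actives retested in concentration series; loss of signal fitted versus DMSO.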

[8] = target: guinea pig Leukotriene D4 Receptor (LTD4), CYSLTR1 (gene 100135514) (UniProt Q2NNR5); assay: NVS_GPCR_gLTD4: NovaScreen (NVS) G Protein-Coupled Receptor Assay for guinea pig Leukotriene D4 Receptor (LTD4) (AID 2283248)
guinea pig Leukotriene D4 Receptor (LTD4), CYSLTR1 (gene 100135514), sequence (Q2NNR5 whole entry, looked up): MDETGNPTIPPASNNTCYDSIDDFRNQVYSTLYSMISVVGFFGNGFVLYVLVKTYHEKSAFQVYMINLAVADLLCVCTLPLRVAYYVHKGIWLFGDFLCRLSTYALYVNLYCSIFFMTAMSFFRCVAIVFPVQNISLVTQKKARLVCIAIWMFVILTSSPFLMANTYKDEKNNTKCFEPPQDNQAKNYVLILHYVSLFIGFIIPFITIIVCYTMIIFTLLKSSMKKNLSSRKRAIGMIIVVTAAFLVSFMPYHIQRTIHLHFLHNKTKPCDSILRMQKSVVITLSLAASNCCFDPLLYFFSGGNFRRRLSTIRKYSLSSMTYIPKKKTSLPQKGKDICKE
Procedure, shortened: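 Guinea pig lung membrane preparation; bound radioligand measured by filter scintillation after 1 h, loss of signal versus DMSO marking displacement. Compounds tested at 25 uM in duplicate, hits retested to max 50 uM.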

SMILES: O=C1c2c(O)ccc(Nc3ccc(CCO)cc3)c2C(=O)c2c([N+](=O)[O-])ccc(O)c21
- AC50 [1]: 2.07 µM (active)

SMILES: Cc1cc(O)c(C(C)(C)C)cc1C(C)(C)C
- outcome [1]: inactive

SMILES: CCCCCCCCCCCCCC[P+](CCCC)(CCCC)CCCC
- AC50 [2]: 14.8 µM (active)
- AC50 [3]: 18.5 µM (active)
- AC50 [4]: 17.5 µM (active)
- AC50 [5]: 11.4 µM (active)
- AC50 [6]: 5.19 µM (active)

SMILES: CCCCCCCCn1sc(Cl)c(Cl)c1=O
- outcome [6]: inactive

SMILES: CC1=CC2C3C=CC(C3)C2C1C (configuration not stated)
- AC50 [7]: 30.4 µM (active)

SMILES: CC(C)CCCC(C)CCO (configuration not stated)
- outcome [7]: inactive

SMILES: O=C(c1ccccc1)c1ccc(O)cc1O
- outcome [8]: inactive

SMILES: C[C@]12CC[C@H]3C(=CCc4cc(O)ccc43)[C@@H]1CCC2=O
- outcome [8]: inactive
